In ChEMBL document CHEMBL4513146, “CO-ADD screening of Karazin Kharkiv National University (Ukraine) compounds”:
Potency and affinity values are given separately.

Tests used:
Staphylococcus aureus = settings: Concentration 32 ug.mL-1;; ASSAY_TEST Inhibition of Bacterial Growth; detection method Absorption (OD600); MEDIA CAMHB; plate type 384well; NBS; CORNING #3640; time 18 hr
Escherichia coli = settings: Concentration 32 ug.mL-1;; ASSAY_TEST Inhibition of Bacterial Growth; detection method Absorption (OD600); MEDIA CAMHB; plate type 384well; NBS; CORNING #3640; time 18 hr

| Structure (SMILES) | Inhibition (Staphylococcus aureus) | Inhibition (Escherichia coli) |
| --- | --- | --- |
| Cc1nnc2c(S(=O)(=O)N(Cc3ccc(F)cc3)c3ccc(Cl)cc3)cccn12 | 5.21% | -5.38% |
| Cc1cccc(NC(=O)Cn2nc3ccc(-c4ccccc4)nn3c2=O)c1 | 1.55% | -5.19% |
| Cc1ccc(CN(c2cc(C)cc(C)c2)S(=O)(=O)c2cccn3c(C)nnc23)cc1 | 31.07% | -7.16% |
| CCc1nnc2c(S(=O)(=O)N(Cc3cccc(OC)c3)c3cccc(C)c3)cccn12 | 10.64% | -1.22% |
| Cc1cccc(C)c1NC(=O)Cn1nc2n(C)c(=O)c3c(c(-c4ccccc4)cn3C)n2c1=O | 8.81% | 0.54% |
